# Measured values reported in PubChem BioAssay.
# Activity calls are given as the source filed them.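 The calls were made as follows, unless noted: active = visually confirmed hit in the image check and inhibition above 20%; inconclusive = visually confirmed hit but inhibition not above 20%; inactive = no visual hit in the image check.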
# Key:
# [1] = inhibitors of TNFa-induced NFkB p65 translocation, primary screen, imaging, HUVEC, MLSMR starter and 10KST1 sets (AID 438;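 active = inhibition above 20% together with a positive visual image hit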;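 also: compound added about 3h40 before a 20 min TNFalpha stimulation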;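 as to inhibition: signal is the nuclear over cytoplasmic p65 intensity ratio per well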); details: HUVEC TNFa-induced p65 nuclear translocation; cell count: measured here: nuclei count (cytotoxicity indicator), at 2.08 µM; inhibition: at 2 µM, stronger effect = higher value, 0% TNFa-plus-vehicle, 100% no-TNFa wells
# [2] = reduction of polyQ htt aggregates in cells – imaging, exon1htt(103Q)mCFP cells, high-content imaging, primary screen (AID 483;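 active = visual image review flags a hit and inhibition of aggregation exceeds 20%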;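 also: compound exposure lasted 3 days before fixation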;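 as to nuclei count: percent of the per-plate median nuclei count of sample wells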); details: exon1htt(103Q)mCFP cell line, aggregate imaging, at 2 µM; inhibition of aggregation: stronger effect = higher value; nuclei count: measured here: cell count, toxicity
# [3] = endothelial E-selectin expression blockers – imaging, HUVEC, immunofluorescence, MLSMR starter and 10KST1 sets, primary screen (AID 487); details: HUVEC TNFalpha-induced E-selectin immunofluorescence imaging, at 2 µM; inhibition: stronger effect = higher value; nuclei count: measured here: cell number, toxicity;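 as to inhibition: signal is fraction of cell area covered by stained E-selectin grains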;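 as to nuclei count: 100% = median nuclei count of all wells on the same plate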
# [4] = target: Voltage-gated potassium channel subunit beta-2 (Rattus norvegicus) (UniProt P62483); assay: inhibitors of rat Kvbeta2 reductase activity – biochemical, NADPH fluorescence, primary screen (AID 622;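 active = fluorescence slope higher than the sample average by over 3 SD, cut at about -0.22 in these data, passing the limit was not always enough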;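 also: slope of raw intensity against log time taken from 70 to 1610 s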); details: recombinant KvBeta, 4-cyanobenzaldehyde reduction, at 10 µM, stronger effect = higher value
# [5] = target: Voltage-gated potassium channel subunit beta-2 (Rattus norvegicus) (UniProt P62483); assay: enhancers of rat Kvbeta2 NADPH turnover – biochemical, NADPH fluorescence, primary screen (AID 623;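 active = NADPH fluorescence slope more negative than the mean of all samples by about 3 SD, 99.7% confidence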;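 also: fluorescence intensity change per second fitted from 20 to 320 s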); details: Recombinant KvBeta, NADPH fluorescence decrease slope, 10 min; at 10 µM; stronger effect = lower value
# [6] = target: Alpha-2C adrenergic receptor (Homo sapiens) (UniProt P18825); assay: compounds altering alpha2C-coupled GIRK flux – cell-based, HEK293 alpha2C/GIRK1/2, thallium flux, primary screen (AID 624;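 active = fluorescence slope after compound addition differing from the mean of all screened samples at 99.7% confidence, in either direction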;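 also: slope of fluorescence ratio to pre-addition baseline per second over 15 to 24 s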); details: thallium flux BTC fluorescence, at 10 µM, actives lie on both sides
# [7] = blockers of RIG-like receptor reporter activation – cell-based, Sendai virus stimulus, luciferase, 10K MLSCN set, TLR/RLR signaling modifier project, primary screen (AID 602276;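 active = inhibition at or above 50% at 10 µM; inactive = inhibition below 50%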;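 also: firefly luciferase from ISG56 promoter only with Renilla not read in this screen; 0% = Sendai virus plus DMSO and 100% = medium plus DMSO without virus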); details: HEK293 RL24 IRF3 luciferase reporter, at 10 µM, stronger effect = higher value
# [8] = TLR3 IRF3 reporter activation blockers – cell-based, poly I:C stimulus, luciferase, 10K MLSCN set, primary screen (AID 602277;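 active = inhibition of the reporter signal at or above 50%; inactive = inhibition below 50%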); details: HEK293-TLR3 RL24 IRF3 luciferase reporter, at 10 µM, stronger effect = higher value
# Alpha-2C adrenergic receptor (Homo sapiens), sequence (P18825 whole entry, looked up): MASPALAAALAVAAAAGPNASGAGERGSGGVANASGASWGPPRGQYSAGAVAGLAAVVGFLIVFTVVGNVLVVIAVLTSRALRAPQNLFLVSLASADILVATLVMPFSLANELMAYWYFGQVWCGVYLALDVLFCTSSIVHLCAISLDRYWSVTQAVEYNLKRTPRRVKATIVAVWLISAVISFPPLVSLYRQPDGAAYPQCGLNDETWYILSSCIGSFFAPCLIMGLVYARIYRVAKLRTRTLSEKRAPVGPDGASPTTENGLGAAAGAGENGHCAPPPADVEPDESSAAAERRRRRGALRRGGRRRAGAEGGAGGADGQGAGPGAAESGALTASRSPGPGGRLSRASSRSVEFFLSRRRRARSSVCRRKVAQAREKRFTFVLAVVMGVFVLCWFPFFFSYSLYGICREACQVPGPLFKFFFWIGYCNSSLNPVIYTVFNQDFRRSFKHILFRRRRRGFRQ
# Voltage-gated potassium channel subunit beta-2 (Rattus norvegicus), sequence (P62483 whole entry, looked up): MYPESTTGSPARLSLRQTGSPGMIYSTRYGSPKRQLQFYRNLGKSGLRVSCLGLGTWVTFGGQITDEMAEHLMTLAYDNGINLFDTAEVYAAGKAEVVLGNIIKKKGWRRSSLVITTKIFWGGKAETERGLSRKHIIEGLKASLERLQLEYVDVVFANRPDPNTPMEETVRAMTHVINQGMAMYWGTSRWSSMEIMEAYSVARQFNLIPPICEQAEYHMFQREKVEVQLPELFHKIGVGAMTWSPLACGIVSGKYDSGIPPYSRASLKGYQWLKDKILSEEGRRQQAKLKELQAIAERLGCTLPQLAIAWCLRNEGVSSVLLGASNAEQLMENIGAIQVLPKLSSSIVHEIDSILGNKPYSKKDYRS
Structure (SMILES),cell count [1],inhibition [1],inhibition of aggregation [2],nuclei count [2] [%],inhibition [3],nuclei count [3] [%],fluorescence slope [4],NADPH fluorescence slope [5],slope [6],inhibition [7],inhibition [8]
O=C(Cc1ccccc1)N1CCCC(c2nc(-c3cccs3)no2)C1 (stereo not drawn),731,-6.1% (inactive),-15.1% (inactive),89.6,-22.8% (inactive),121,-0.475 (inactive),1.1e-05 (inactive),0.00636 (inactive),-9.21% (inactive),2.57% (inactive)
O=C(C1CCCN(S(=O)(=O)c2cccc3nonc23)C1)N1CCC(Cc2ccccc2)CC1 (stereo not drawn),385,-11.2% (inactive),3% (inactive),101,24.5% (inactive),59.6,-0.304 (inactive),-1e-05 (inactive),0.00394 (inactive),7.74% (inactive),25.7% (inactive)
Cc1noc(C)c1COc1cccc(C(=O)Nc2ccc(C#N)cc2)c1,422,0.4% (inactive),3.1% (inactive),94.2,-15.6% (inactive),106,-0.455 (inactive),-4.9e-05 (inactive),0.00473 (inactive),2.49% (inactive),-0.298% (inactive)
CC1CCCN(C(=O)C23CCC(C)(C(=O)C2)C3(C)C)C1 (stereo not drawn),636,0% (inactive),-8.3% (inactive),90.8,-29.8% (inactive),99.7,-0.593 (inactive),-1.7e-05 (inactive),0.00596 (inactive),5.18% (inactive),8.32% (inactive)
CNC(=O)CSc1nnc(-c2cc3c(C)nn(-c4ccccc4)c3s2)n1C,428,4.3% (inactive),2.8% (inactive),74.6,-35.6% (inactive),118,-0.405 (inactive),4.5e-05 (inactive),0.00659 (inactive),-6.24% (inactive),-6.6% (inactive)
COc1cc2c(cc1OC)CN(C(=O)COc1ccc(C)c(C)c1)CC2,653,-3% (inactive),-11.6% (inactive),106,17.1% (inactive),106,-0.456 (inactive),1.3e-05 (inactive),0.00534 (inactive),18.6% (inactive),20.9% (inactive)
CCOC(=O)c1csc(NC(=O)C2CCCCC2)n1,706,-18.4% (inactive),-10% (inactive),90.2,-4.9% (inactive),94.6,-0.419 (inactive),-0.000101 (inactive),0.00464 (inactive),-47.3% (inactive),-124% (inactive)
COc1ccccc1OCCSc1nc2ccccc2c(=O)[nH]1,361,3.5% (inactive),-4.7% (inactive),89.3,-49.6% (inactive),86.8,-0.35 (inactive),-5.3e-05 (inactive),0.00628 (inactive),-4.62% (inactive),-5.54% (inactive)
